Reference: PubChem BioAssay (Tox21)
Inconclusive results are not listed. Unmarked numbers belong to inactive results. Calls of active or inactive are those of the source. Unless noted, calls come from the whole dose curve.

Test: qHTS assay to identify small molecule agonists of the NFkB signaling pathway - cell viability counter screen (AID 1159515); note: nearly all actives have a fitted effect of over 55% in size
Conditions: NFkB-bla ME-180 viability, CellTiter-Glo luminescence, 5 h; series mostly up to 61 µM; activity, negative = cytotoxic: at the top concentration
In short: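 5 hr compound treatment of NFkB-bla ME-180 cells (2,000/well, seeded overnight beforehand), followed by reporter substrate for 1.5 hr. CellTiter-Glo added afterward; luminescence after 30 min RT.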
% is set by controls: 0 for no effect and ±100 for the full control effect.

| SMILES | activity, negative = cytotoxic | Potency |
| --- | --- | --- |
| Cc1cccc(O)c1C | 1.15% [at 78.8 µM] | – |
| CCOC(=O)C(C)C(C)=O (centres undefined) | 9.87% [at 78.8 µM] | – |
| CO[Si](OC)(OC)c1ccccc1 | -0.256% | – |
| CCN(CC)C(=O)Nc1ccc(OCC(O)CNC(C)(C)C)c(C(C)=O)c1 (centres undefined) | 8.45% | – |
| CC(C)(C)NCC(O)COc1ccccc1OCC1CCCO1 (centres undefined) | 1.17% | – |
| COC(=O)c1cccc(C(=O)OC)c1 | 13.9% | – |
| CC(C)(C)NCC(O)c1cc(O)cc(O)c1 (centres undefined) | -4.36% | – |
| O=Cc1ccc(Cl)cc1 | 4.28% | – |
| CC1COc2c(N3CCN(C)CC3)c(F)cc3c(=O)c(C(=O)O)cn1c23 (centres undefined) | 2.72% | – |
| O=C(Oc1ccccc1)c1ccccc1O | 3.97% | – |
| C=CS(=O)(=O)O | 9.95% [at 78.8 µM] | – |
| CC(=O)OCC1=C(C(=O)O)N2C(=O)[C@@H](NC(=O)Cc3cccs3)[C@H]2SC1 | 5.17% | – |
| NNCCc1ccccc1 | 0.329% | – |
| O=C(Cl)c1cccc(C(=O)Cl)c1 | -3.29% | – |
| COC(=O)/C=C/c1ccccc1 | 3.4% | – |
| O=c1n(CC2CO2)c(=O)n(CC2CO2)c(=O)n1CC1CO1 (centres undefined) | – | inactive |
| O=C(O)Cn1cnnn1 | 8.76% | – |
| CN1C(=O)c2ccc([N+](=O)[O-])cc2C1=O | 10.1% | – |
| Cc1cccc([N+](=O)[O-])c1C(=O)O | 6.04% | – |

| SMILES | activity, negative = cytotoxic | Potency |
| --- | --- | --- |
| Cc1scc2c1N(C(=O)CN1CCN(C)CC1)c1ccccc1NC2=O | 2.2% | – |
| CC(C)(C)NC(=O)[C@@H]1CN(Cc2cccnc2)CCN1C[C@@H](O)C[C@@H](Cc1ccccc1)C(=O)N[C@H]1c2ccccc2C[C@H]1O | -3.56% | – |
| C/C=C/c1ccc(OCC)c(O)c1 | 7.3% | – |
| CC(C)C(=O)c1c(C(C)C)nn2ccccc12 | -1% | – |
| CCC[C@H](N[C@@H](C)C(=O)N1[C@H](C(=O)O)C[C@@H]2CCCC[C@@H]21)C(=O)OCC | 5.41% | – |
| NC(Cc1ccc(Cl)cc1)C(=O)O (centres undefined) | 8.56% [at 0.628 µM] | – |
| O=C1NCC2(CCN(CCc3ccccc3)CC2)O1 | 5.88% | – |
| CC1COC(=O)O1 (centres undefined) | -11.4% | – |
| CCCN[C@H]1CCc2nc(N)sc2C1 | 5.2% | – |
| C[N+]1([O-])CCOCC1 | -1.37% | – |
| CC(C)CCOCc1ccccc1 | 1.08% | – |
| O=C(O)c1cccc(C(=O)O)c1 | -1.92% | – |
| COc1cc(C(=S)N2CCOCC2)ccc1O | -6.38% | – |
| CCCNC(C)C(=O)Nc1ccccc1C (centres undefined) | 11.5% | – |
| c1ccc2n[nH]nc2c1 | 2.78% | – |
| CC1=C(C=O)C(C)(C)CC=C1 | 8.41% [at 78.8 µM] | – |
| CCOc1ccccc1C(N)=O | 9.97% | – |
| O=C(O)CCc1ccccc1 | 10.5% | – |
| CC(N)=O | -1.88% [at 216 µM] | – |

Test: qHTS assay to identify small molecule agonists of the endoplasmic reticulum stress response signaling pathway (AID 1159516; active = well fitted activation curve with a large enough effect in the signal ratio in the repeat runs, not every such curve was filed as active; the % refers to the signal ratio)
Conditions: ESRE-bla HeLa, ER stress beta-lactamase reporter, 5 h; series mostly up to 61 µM; activation: at the top concentration
In short: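 Reporter HeLa cells (ESRE-beta-lactamase) underwent 5 hr compound incubation at 37 C and 5% CO2 in quantitative HTS format. Detection followed 2 hr of FRET substrate loading at room temperature.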

| SMILES | activation | outcome |
| --- | --- | --- |
| Cc1cccc(O)c1C | -1.21% | – |
| CCOC(=O)C(C)C(C)=O (centres undefined) | -3.92% [at 78.8 µM] | – |
| CO[Si](OC)(OC)c1ccccc1 | 7.19% | – |
| CCN(CC)C(=O)Nc1ccc(OCC(O)CNC(C)(C)C)c(C(C)=O)c1 (centres undefined) | -1.05% | – |
| CC(C)(C)NCC(O)COc1ccccc1OCC1CCCO1 (centres undefined) | 0.41% | – |
| COC(=O)c1cccc(C(=O)OC)c1 | – | inactive |
| CC(C)(C)NCC(O)c1cc(O)cc(O)c1 (centres undefined) | 0.218% | – |
| O=Cc1ccc(Cl)cc1 | -2.26% | – |
| CC1COc2c(N3CCN(C)CC3)c(F)cc3c(=O)c(C(=O)O)cn1c23 (centres undefined) | 1.56% | – |
| O=C(Oc1ccccc1)c1ccccc1O | – | inactive |
| C=CS(=O)(=O)O | -0.912% [at 78.8 µM] | – |
| CC(=O)OCC1=C(C(=O)O)N2C(=O)[C@@H](NC(=O)Cc3cccs3)[C@H]2SC1 | 5.01% | – |
| NNCCc1ccccc1 | – | inactive |
| O=C(Cl)c1cccc(C(=O)Cl)c1 | – | inactive |
| COC(=O)/C=C/c1ccccc1 | 0.0502% | – |
| O=c1n(CC2CO2)c(=O)n(CC2CO2)c(=O)n1CC1CO1 (centres undefined) | -0.133% | – |
| O=C(O)Cn1cnnn1 | -0.0263% | – |
| CN1C(=O)c2ccc([N+](=O)[O-])cc2C1=O | -0.307% | – |
| Cc1cccc([N+](=O)[O-])c1C(=O)O | 0.758% | – |

| SMILES | activation | outcome |
| --- | --- | --- |
| Cc1scc2c1N(C(=O)CN1CCN(C)CC1)c1ccccc1NC2=O | -1.34% | – |
| CC(C)(C)NC(=O)[C@@H]1CN(Cc2cccnc2)CCN1C[C@@H](O)C[C@@H](Cc1ccccc1)C(=O)N[C@H]1c2ccccc2C[C@H]1O | – | inactive |
| C/C=C/c1ccc(OCC)c(O)c1 | -1.39% | – |
| CC(C)C(=O)c1c(C(C)C)nn2ccccc12 | -3.06% | – |
| CCC[C@H](N[C@@H](C)C(=O)N1[C@H](C(=O)O)C[C@@H]2CCCC[C@@H]21)C(=O)OCC | -1.97% | – |
| NC(Cc1ccc(Cl)cc1)C(=O)O (centres undefined) | 2.37% [at 0.628 µM] | – |
| O=C1NCC2(CCN(CCc3ccccc3)CC2)O1 | 2.01% | – |
| CC1COC(=O)O1 (centres undefined) | 1.44% | – |
| CCCN[C@H]1CCc2nc(N)sc2C1 | – | inactive |
| C[N+]1([O-])CCOCC1 | -0.168% | – |
| CC(C)CCOCc1ccccc1 | -0.556% | – |
| O=C(O)c1cccc(C(=O)O)c1 | – | inactive |
| COc1cc(C(=S)N2CCOCC2)ccc1O | -0.237% | – |
| CCCNC(C)C(=O)Nc1ccccc1C (centres undefined) | -2.27% | – |
| c1ccc2n[nH]nc2c1 | 1.86% | – |
| CC1=C(C=O)C(C)(C)CC=C1 | -0.0384% [at 78.8 µM] | – |
| CCOc1ccccc1C(N)=O | – | inactive |
| O=C(O)CCc1ccccc1 | 1.68% | – |
| CC(N)=O | -2.2% [at 216 µM] | – |

Test: qHTS assay to identify small molecule agonists of the endoplasmic reticulum stress response signaling pathway - cell viability counter screen (AID 1159517);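 note: HeLa cells carrying an ER stress response element beta-lactamase reporter; nearly all actives have a fitted effect of over 50% in size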
Conditions: ESRE-bla HeLa viability, CellTiter-Glo luminescence, 5 h; series mostly up to 61 µM; activity change, negative = cytotoxicity: at the top concentration
In short: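 Counter-screen wells were identical to the reporter wells. Cells were plated at 1,500 per well and dosed for 5 hr, then read for luminescence 30 min after CellTiter-Glo addition.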

| SMILES | Potency | activity change, negative = cytotoxicity |
| --- | --- | --- |
| Cc1cccc(O)c1C | inactive | – |
| CCOC(=O)C(C)C(C)=O (centres undefined) | – | 20.7% [at 78.8 µM] |
| CO[Si](OC)(OC)c1ccccc1 | – | 17.3% |
| CCN(CC)C(=O)Nc1ccc(OCC(O)CNC(C)(C)C)c(C(C)=O)c1 (centres undefined) | – | 10.1% |
| CC(C)(C)NCC(O)COc1ccccc1OCC1CCCO1 (centres undefined) | – | -0.714% |
| COC(=O)c1cccc(C(=O)OC)c1 | inactive | – |
| CC(C)(C)NCC(O)c1cc(O)cc(O)c1 (centres undefined) | – | 0.316% |
| O=Cc1ccc(Cl)cc1 | – | 4.17% |
| CC1COc2c(N3CCN(C)CC3)c(F)cc3c(=O)c(C(=O)O)cn1c23 (centres undefined) | – | -9.31% |
| O=C(Oc1ccccc1)c1ccccc1O | inactive | – |
| C=CS(=O)(=O)O | – | 5.23% [at 78.8 µM] |
| CC(=O)OCC1=C(C(=O)O)N2C(=O)[C@@H](NC(=O)Cc3cccs3)[C@H]2SC1 | – | 2.98% |
| NNCCc1ccccc1 | inactive | – |
| O=C(Cl)c1cccc(C(=O)Cl)c1 | inactive | – |
| COC(=O)/C=C/c1ccccc1 | – | 6.44% |
| O=c1n(CC2CO2)c(=O)n(CC2CO2)c(=O)n1CC1CO1 (centres undefined) | – | 1.09% |
| O=C(O)Cn1cnnn1 | – | 4.12% |
| CN1C(=O)c2ccc([N+](=O)[O-])cc2C1=O | – | 9.23% |
| Cc1cccc([N+](=O)[O-])c1C(=O)O | – | -2.88% |

| SMILES | Potency | activity change, negative = cytotoxicity |
| --- | --- | --- |
| Cc1scc2c1N(C(=O)CN1CCN(C)CC1)c1ccccc1NC2=O | – | 8.73% |
| CC(C)(C)NC(=O)[C@@H]1CN(Cc2cccnc2)CCN1C[C@@H](O)C[C@@H](Cc1ccccc1)C(=O)N[C@H]1c2ccccc2C[C@H]1O | inactive | – |
| C/C=C/c1ccc(OCC)c(O)c1 | – | -4.2% |
| CC(C)C(=O)c1c(C(C)C)nn2ccccc12 | – | 9.47% |
| CCC[C@H](N[C@@H](C)C(=O)N1[C@H](C(=O)O)C[C@@H]2CCCC[C@@H]21)C(=O)OCC | – | 0.684% |
| NC(Cc1ccc(Cl)cc1)C(=O)O (centres undefined) | – | 3.91% [at 0.628 µM] |
| O=C1NCC2(CCN(CCc3ccccc3)CC2)O1 | – | 2.06% |
| CC1COC(=O)O1 (centres undefined) | inactive | – |
| CCCN[C@H]1CCc2nc(N)sc2C1 | – | 0.52% [at 78.8 µM] |
| C[N+]1([O-])CCOCC1 | – | 9.46% |
| CC(C)CCOCc1ccccc1 | – | 8.3% |
| O=C(O)c1cccc(C(=O)O)c1 | inactive | – |
| COc1cc(C(=S)N2CCOCC2)ccc1O | – | -8.95% |
| CCCNC(C)C(=O)Nc1ccccc1C (centres undefined) | – | 10.3% |
| c1ccc2n[nH]nc2c1 | inactive | – |
| CC1=C(C=O)C(C)(C)CC=C1 | – | 10.5% [at 78.8 µM] |
| CCOc1ccccc1C(N)=O | – | -7.51% |
| O=C(O)CCc1ccccc1 | – | 1.29% |
| CC(N)=O | – | 1.8% [at 216 µM] |
